Screens deposited in PubChem BioAssay by several laboratories.
An excerpt weighted towards active compounds, which were near 1.3% of everything screened.
SARS 3CLpro inh: SARS-CoV 3CLpro protease inhibitors, primary screen, biochemical, quenched FRET | recombinant SARS-CoV 3CLpro, quenched FRET peptide cleavage | inhibition, % at 6 µM | 0.14% of 290,000 active | AID 1706, 2009; in the data active = inhibition above about 12%
PrP 5UTR inh: inhibition of PrP 5' UTR reporter expression | 0.35% of 340,000 active | inhibition, % (concentration not given with the values) | AID 488862, 2010 | cell-based PrP 5' UTR mRNA reporter, plate reader; in the data active = inhibition above about 52%
PrPC surface inh: inhibitors of human cell surface prion protein PrPC, primary screen, cell-based, TR-FRET; Major prion protein (Homo sapiens), P04156; TR-FRET read-out; inhibition, % at 13.8 µM; 0.43% of 370,000 active; in the data active = inhibition above about 24%
CCHF vOTU inh: CCHFV vOTU protease inhibitors, primary screen, biochemical, Pep-AMC substrate, fluorescence. 0.55% of 370,000 active. inhibition, % at 11.5 µM; in the data active = inhibition above about 30%
PrPC confirm: confirmation of inhibitors of cell surface human prion protein, confirmation, cell-based, TR-FRET. shares compounds with PrPC surface inh. cell surface PrPC level. inhibition, % at 13.8 µM. 65% of 1,500 active. AID 743200, 2013; in the data active = inhibition above about 25%
LD9 cytotox: cytotoxicity in LD9 cells, cytotoxicity control for cell surface PrPc inhibitor project, cell-based, luminescence, high throughput. inhibition, % at 13.8 µM. AID 743201, 2013. shares compounds with PrPC surface inh. 29% of 1,500 active. luminescence viability; in the data active = inhibition above about 9.5%
Large screens that a line does not name were inactive (follow-up assays come after a bar, where shown).

COc1cc(/C=C2/C(=O)N(c3ccc(Br)cc3)N=C2C)cc(OC)c1OC	none (no result: PrPC surface inh, CCHF vOTU inh)
Cc1ccc(S(=O)(=O)N2CCN(C(=O)Cn3nc(C)c([N+](=O)[O-])c3C)CC2)c(C)c1	none
CN(C)S(=O)(=O)c1cccc(-c2nn(-c3ccccc3)cc2/C=C(/C#N)C(=O)NCc2ccco2)c1	PrPC surface inh 29 | PrPC confirm inactive | LD9 cytotox inactive
CCOCc1nc(N)nc(N)c1-c1cccc(Cl)c1	PrPC surface inh 26 (no result: SARS 3CLpro inh, PrP 5UTR inh) | PrPC confirm inactive | LD9 cytotox inactive
CCOc1ccc(-c2nnc(SCC(=O)Nc3cc(C)on3)o2)cc1	none
O=[N+]([O-])c1ccc(N2CCCCC2)nc1N1CCCCC1	none
COc1ccc(NC(=O)COC(=O)c2cccc(S(=O)(=O)N3CCCCC3)c2)c(OC)c1	none (no result: SARS 3CLpro inh)
CC1CCCN(C(=O)CSc2cnc3ccccc3n2)C1 (stereo unspecified)	PrPC surface inh 39 | PrPC confirm 71 | LD9 cytotox inactive
COc1ccc(S(=O)(=O)NCc2ccc3c(c2)cc(C)n3C)cc1	PrPC surface inh 38 | PrPC confirm 41 | LD9 cytotox inactive
COC(=O)/C(C(C)=O)=C(/C=C/C=C/N(C)C)N(C)C	PrPC surface inh 50 | PrPC confirm inactive | LD9 cytotox inactive
NC(=O)C1=C[C@@H](c2coc3ccccc3c2=O)C[C@@H](OCc2ccc(CO)cc2)O1	PrPC surface inh 40 | PrPC confirm 31 | LD9 cytotox inactive
CCc1ccc(OCC(=O)Nc2nnc(-c3ccco3)s2)cc1	none
CCOC(=O)C1=C(Cc2ccc(OC)cc2)C(=O)c2ccccc2C1=O	none (no result: PrPC surface inh, CCHF vOTU inh)
COC(=O)CN(c1ccccc1[N+](=O)[O-])S(=O)(=O)c1ccccc1	none
O=C(NC1CCOc2ccccc21)C1CCCC1 (stereo unspecified)	none
O=C(O)c1cc(C(=O)O)cc(-c2ccc(/C=c3/sc4nc5ccccc5n4c3=O)o2)c1	none (no result: PrPC surface inh, CCHF vOTU inh)
COc1ccc(CN2CCNC(=O)C2CC(=O)NCc2cnn(C)c2)cc1OC (stereo unspecified)	none
C[C@H]1COc2c3ccc(I)cc3nn21	PrPC surface inh 47 (no result: SARS 3CLpro inh, PrP 5UTR inh) | PrPC confirm 70 | LD9 cytotox inactive
N=c1c2c(-c3ccccc3)c(-c3ccccc3)n(Cc3ccco3)c2ncn1CCCn1ccnc1	PrPC surface inh 27 | PrPC confirm inactive | LD9 cytotox 19
Nc1ccc(N2CCN(c3ccc(F)cc3)CC2)cc1	none
Brc1ccccc1-c1nnc(COc2ncnc3ccccc23)o1	none
NS(=O)(=O)c1ccc(CCNC(=O)CSc2ncnc3ccccc23)cc1	PrPC surface inh 27 | PrPC confirm 45 | LD9 cytotox inactive
COC(=O)c1ccc(C(c2c(N)n(CC(C)C)c(=O)[nH]c2=O)N2CCN(c3ccccc3)CC2)cc1 (stereo unspecified)	PrPC surface inh 30 | PrPC confirm inactive | LD9 cytotox 10
Cc1ccc(NC(=O)CSc2ncnc3ccccc23)cc1S(=O)(=O)N1CCCCC1	PrPC surface inh 48 | PrPC confirm 76 | LD9 cytotox inactive
CC(C)[C@H](NC(=O)OC(C)(C)C)c1nnc(S(=O)(=O)Cc2c(F)cccc2Cl)o1	PrPC surface inh 30 (no result: SARS 3CLpro inh) | PrPC confirm 28 | LD9 cytotox 66
O=C(CCS(=O)(=O)c1ccc(Cl)cc1)NCCN1C(=O)S/C(=C\c2ccccc2F)C1=O	none
O=C1OCCC1Sc1ncnc2sc3c(c12)CCC3 (stereo unspecified)	PrPC surface inh 56 | PrPC confirm 64 | LD9 cytotox inactive
CCOC(=O)c1sc(C)c2c1NC(C)(c1cccs1)NC2=O (stereo unspecified)	PrPC surface inh 36 | PrPC confirm 34 | LD9 cytotox inactive
CCN(CC)S(=O)(=O)c1ccc(NC(=O)CSc2ncnc3ccccc23)cc1	PrPC surface inh 47 | PrPC confirm 60 | LD9 cytotox inactive
CSc1ccc(/C=C2\C(=N)N3N=C(CC(=O)N4CCCCC4)SC3=NC2=O)cc1	none
O=C1C=C(N2CCCCCC2)C(=O)N1c1ccc(Cl)cc1	none (no result: PrP 5UTR inh)
CC(C)(C)c1cc(CCC(=O)NCCc2ccccn2)cc(C(C)(C)C)c1O	none
Cc1cc2cc(CNS(=O)(=O)c3ccccc3)ccc2n1C	PrPC surface inh 35 | PrPC confirm 29 | LD9 cytotox inactive
NC(=O)C1=C[C@@H](c2coc3ccccc3c2=O)C[C@@H](OCCCCO)O1	PrPC surface inh 27 | PrPC confirm 32 | LD9 cytotox inactive
COc1ccc(S(=O)(=O)N2CCOCC2)cc1C(=O)Nc1ccc(N2CCCCCC2)cc1	PrPC surface inh 31 (no result: SARS 3CLpro inh) | PrPC confirm 30 | LD9 cytotox inactive
C=CCNC(=O)C1CC(=O)N(c2ccc(OCC(=O)Nc3ccc(CC)cc3)cc2)C1 (stereo unspecified)	none
Cc1ccc(/C=N/Nc2ccc3ccccc3n2)o1	none
C=C1C(=O)C23C(O)C1CCC2C12CCCC(C)(COC(C)=O)C1C(O)C3(O)OC2 (stereo unspecified)	PrPC surface inh 75 (no result: SARS 3CLpro inh) | PrPC confirm 77 | LD9 cytotox 93
CCCCNC(=O)C(NC(=O)c1ccc(C(F)(F)F)cc1)C(=O)c1ccccc1 (stereo unspecified)	none (no result: SARS 3CLpro inh, PrP 5UTR inh)
N#C/C(=C\c1cc([N+](=O)[O-])ccc1Cl)C(N)=O	none
C[C@@H](OC(=O)c1[nH]cnc1C(=O)N1CCN(C(=O)OC(C)(C)C)CC1)c1ccccc1	none (no result: SARS 3CLpro inh)
Cc1cccc(NNC(=O)C(=O)NNc2cccc(C)c2)c1	PrPC surface inh 29 | PrPC confirm inactive | LD9 cytotox inactive
Cc1ccc(NC(=O)c2cc(S(=O)(=O)N(C)C)ccc2N2CCCC2)cc1S(=O)(=O)N(C)C	PrPC surface inh 44 (no result: SARS 3CLpro inh) | PrPC confirm 37 | LD9 cytotox inactive
CCC1CCCCN1C(=O)CSc1nnc2nc(C)cc(C)n12 (stereo unspecified)	none (no result: SARS 3CLpro inh)
CCOC(=O)Cc1cc(=O)n(-c2nc3ccccc3s2)[nH]1	none
COc1cccc(N=Nc2c(N)[nH][nH]c2=O)c1	none
NS(=O)(=O)c1cccc(NC(=O)CSc2ncnc3ccccc23)c1	PrPC surface inh 37 | PrPC confirm 36 | LD9 cytotox inactive
O=C(Nc1ccccc1)c1cc(C2CCCCN2S(=O)(=O)c2ccccc2)on1 (stereo unspecified)	PrPC surface inh 29 (no result: SARS 3CLpro inh, PrP 5UTR inh) | PrPC confirm inactive | LD9 cytotox inactive
CCCn1c2ccccc2c2cnn(CC(=O)NCCCN3CCCCC3)c(=O)c21	none
CCCCS(=O)(=O)N1CCN(S(=O)(=O)c2ccc(Cl)s2)CC1	none
CC(=O)c1sc(NC(=O)C(C)(C)C)nc1C	PrPC surface inh 26 | PrPC confirm 27 | LD9 cytotox inactive
CCCc1ccc(C(=O)NNc2cc(Cl)ccc2Cl)cc1	PrPC surface inh 25 | PrPC confirm 27 | LD9 cytotox inactive
Cc1ccc(S(=O)(=O)N2CCOC23CCN(C(=O)c2ccc(Cl)cc2Cl)CC3)cc1	PrPC surface inh 48 | PrPC confirm 32 | LD9 cytotox inactive
